Our source for the Potency values is PubChem BioAssay (NCATS).

Results filed as inconclusive are left out. Entries that show only a call come without a potency. The source made the active and inactive calls. Calls come from the whole dose curve; as a rule, active = well fitted inhibition curve with a large enough effect; inconclusive = small, poorly fitted or top-dose-only effect, or effect the other way; inactive = flat fitted curve, though single readings scatter.

ATP-dependent 6-phosphofructokinase (Trypanosoma brucei brucei), sequence (O15648 whole entry, looked up): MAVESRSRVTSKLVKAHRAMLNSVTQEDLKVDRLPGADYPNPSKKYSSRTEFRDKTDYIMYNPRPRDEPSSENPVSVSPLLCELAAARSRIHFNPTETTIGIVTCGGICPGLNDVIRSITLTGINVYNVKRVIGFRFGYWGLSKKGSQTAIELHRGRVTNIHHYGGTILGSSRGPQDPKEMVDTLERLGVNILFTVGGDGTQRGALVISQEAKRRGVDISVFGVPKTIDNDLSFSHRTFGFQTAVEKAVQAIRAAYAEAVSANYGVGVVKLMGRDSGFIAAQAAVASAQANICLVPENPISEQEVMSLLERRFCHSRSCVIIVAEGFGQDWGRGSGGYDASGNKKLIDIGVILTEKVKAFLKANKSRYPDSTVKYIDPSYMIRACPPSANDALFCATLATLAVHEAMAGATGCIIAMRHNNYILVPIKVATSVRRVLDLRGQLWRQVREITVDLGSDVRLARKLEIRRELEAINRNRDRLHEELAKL

The target in the assay is ATP-dependent 6-phosphofructokinase (Trypanosoma brucei brucei) (UniProt O15648). The experiment in a line: qHTS Assay to Find Inhibitors of T. brucei phosphofructokinase: hit validation (AID 492961).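 Note: luminescence reports ADP formed as PFK phosphorylates fructose-6-phosphate with ATP.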 Particulars: T. brucei PFK, ADP-Glo luminescence; series mostly up to 51.4 µM. The text has this:
NIH Molecular Libraries Probe Production Network [MLPCN] NIH Chemical Genomics Center [NCGC] Grant: 1 R03 MH092153-01 PI Name: Malcolm Walkinshaw, University of Edinburgh NCGC Assay Overview: Various species of the protozoan family Trypanosomatidae are responsible for a range of serious human diseases in tropical and subtropical areas of the world. […] Many of the disorders caused by trypanosomatids are fatal if left untreated, but most currently used drugs are inefficient and toxic. […] Oxidative metabolism involving the mitochondrial tricarboxylic acid cycle and oxidative phosphorylation are repressed in these parasites, and recent RNA interference (RNAi) experiments have shown that even partial depletion of certain individual glycolytic enzymes can lead to the death of cultured parasites. One such glycolytic enzyme, phosphofructokinase (PFK), catalyzes the formation of fructose-1,6-bisphosphate (F1,6BP) and ADP from fructose-6-phosphate (F6P) and ATP, and in many metabolic circumstances makes an important contribution to the control of flux through the glycolytic pathway. As a specific glycolytic target, PFK is particularly attractive as it catalyzes the first irreversible step in glycolysis, and structural and kinetic studies have shown very substantial and essential differences from corresponding host enzymes, allowing for the discovery of parasite-selective inhibitors. The goal of this screen is to find small-molecule inhibitors of T. brucei PFK using a biochemical assay that measures PFK activity as a function of ADP production. A luminescence-based assay for T. brucei PFK activity has been developed which uses luciferase to detect production of ADP. Traditional luciferase-based nucleotide detection reagents rely on ATP production as a direct substrate for the luciferase reaction; however, PFK catalyzes the transfer of a phosphate from ATP to F6P, resulting in the net depletion of ATP. To directly measure the ADP product of the PFK reaction, we used the ADP-Glo detection kit (Promega), which utilizes two separate reactions to 1) deplete all remaining uncatalyzed ATP and 2) convert all remaining ADP to ATP, which is then detected through a traditional luciferase-coupled reaction. Compounds were screened as a concentration-titration series that ranged from 57 uM to 0.7 nM.
NCGC Assay Protocol Summary: Substrate buffer was dispensed into white, solid 1536-well plates at 3uL/well in 0.1M triethanolamine (TEA) buffer, pH 8.0, containing final concentrations of 5 mM MgCl2, 0.01% Tween20, 0.5 mM fructose-6-phosphate (F6P) and 0.1mM ATP. Then, 23 nL of compounds or DMSO were delivered to each well using a pin tool. One uL T. brucei PFK (0.1M TEA, 0.01% Tween20, 0.1% bovine serum albumin (BSA) and 1.25nM PFK, final concentrations) was then dispensed, and plates were incubated at room temperature for 45 min. The luminescent detection reagent, ADP-Glo (Promega), was then added in two steps: the first reagent, ADP-Glo (which converts remaining uncatalyzed ATP), was added at 2.5uL/well and incubated for ten minutes at room temperature, and the second component, Kinase Detection reagent (which converts ADP to ATP as a substrate for luciferase-based luminescence), was added immediately after at 5uL/well, followed by one final ten minute room temperature incubation. The plates were measured on a ViewLux plate reader for luminescent signal using a clear filter with a one second exposure. The %Activity was determined from the corrected luminescence values. As no specific T. brucei PFK inhibitors have been identified in the literature, 1x (1.25nM) and 0x PFK enzyme controls (untreated) were included to normalize %Activity of identified inhibitors; 0x enzyme values corresponded to 100%Activity (full inhibition), while 1x PFK enzyme values were used to normalize 0%Activity (no inhibition). Concentration-response curves were fitted to the signals arising from the resulting luminescence. […]
On to `CCOC(=O)NC(O)C(Cl)(Cl)Cl` (stereo not given), for which the Potency entry is “inactive”.
As to `COCC(=O)N(c1c(C)cccc1C)C(C)C(=O)OC` (stereo not given), the Potency entry was “inactive”.
On to `Clc1ccc(CO/N=C(\Cn2ccnc2)c2ccc(Cl)cc2Cl)c(Cl)c1`, for which the Potency entry is “inactive”.
Next, `O=C(CCCN1CCC(n2c(=O)[nH]c3ccccc32)CC1)c1ccc(F)cc1`: “inactive”.
As for `O=C(NC(=O)c1c(F)cccc1F)Nc1cc(Cl)c(OC(F)(F)C(F)C(F)(F)F)cc1Cl` (stereo not given), the Potency entry is “inactive”.
Consider `CN1CCc2cc(Cl)c(O)cc2[C@H]2c3ccccc3CC[C@@H]21`, for which the Potency entry is “inactive”.
For the molecule `Cc1c(Cl)c(=O)oc2cc(OP(=O)(OCCCl)OCCCl)ccc12`, the Potency result was “inactive”.
As for `CN1C(=O)[C@@H](NC(=O)c2cc3ccccc3[nH]2)N=C(c2ccccc2)c2ccccc21`, the entry is “inactive”; as for `C[N+](C)(C)CCOC(=O)C(O)(c1ccccc1)c1ccccc1`, “inactive”; as for `CC(C)(O)C(Cl)(Cl)Cl`, “inactive”.
As for `CC(C)C(Br)C(=O)NC(N)=O` (stereo not given), the Potency result was “inactive”.
As to `COP(=O)(OC)OC=C(Cl)Cl`, the Potency entry is “inactive”.
For the molecule `NC(=O)OCCCc1ccccc1`, the Potency entry is “inactive”.
As for `CCC(=O)O[C@H]1CC[C@H]2[C@@H]3CCC4=CC(=O)CC[C@]4(C)[C@H]3CC[C@]12C`, the entry is “inactive”; as for `CC[n+]1c(-c2ccccc2)c2cc(N)ccc2c2ccc(N)cc21`, “inactive”; as for `C=CCOC(Cn1ccnc1)c1ccc(Cl)cc1Cl` (stereo not given), “inactive”.
For `Oc1c(Br)cc(Br)cc1Br`, the Potency entry is “inactive”.
`CC(C)[N+](C)(CCC(C(N)=O)(c1ccccc1)c1ccccc1)C(C)C`: the Potency result was “inactive”.
As to `CC(C)NCC(O)c1ccc(N)c(C#N)c1` (stereo not given), the Potency entry is “inactive”.
Next, `c1cc2c(c(N3CCNCC3)c1)OCCO2`: “inactive”; `CCS(=O)(=O)C(C)(C)S(=O)(=O)CC`: “inactive”; `CCC1(c2ccccc2)CCC(=O)NC1=O` (stereo not given): “inactive”.
Turning to `CNC(=O)Oc1cccc2ccccc12`, the Potency entry is “inactive”.
Consider `O=C1NCN(c2ccccc2)C12CCN(CCCOc1ccc(F)cc1)CC2`, for which the Potency result was “inactive”.
On to `C[C@]12CC[C@H]3[C@@H](CC=C4C[C@@H](O)CC[C@@]43C)[C@@H]1CC[C@@H]2O`, for which the Potency result was “inactive”.
In the case of `C[N+]1(CCC(C(N)=O)(c2ccccc2)c2ccccc2)CCCCC1`, the Potency result is “inactive”.
As to `OC(c1ccccc1)(c1ccccc1)C1CCNCC1`, the Potency entry was “inactive”.
With `CC[C@]1(O)CC[C@H]2[C@@H]3CCC4=CCCC[C@@H]4[C@H]3CC[C@@]21C`, the Potency entry was “inactive”.
For `CCN(Cc1ccc(Cl)nc1)/C(=C/[N+](=O)[O-])NC`, the Potency entry is “inactive”.
Regarding `CCC1(CC)C(=O)NC(=O)NC1=O`, the Potency result was “inactive”.
Take `CN1C[C@@H](NS(=O)(=O)N(C)C)C[C@@H]2c3cccc4c3c(cn4C)C[C@H]21`: the Potency result is “inactive”.
Regarding `C[C@]12Cc3nonc3C[C@@H]1CC[C@@H]1[C@@H]2CC[C@@]2(C)[C@H]1CC[C@]2(C)O`, the Potency entry was “inactive”.
Regarding `COP(=S)(OC)Oc1ccc(Sc2ccc(OP(=S)(OC)OC)cc2)cc1`, the Potency result was “inactive”.
Take `Cc1ncc2n1-c1ccc(Cl)cc1C(c1ccccc1F)=NC2`: the Potency result was “inactive”.
With `N#Cc1nn(-c2c(Cl)cc(C(F)(F)F)cc2Cl)c(N)c1S(=O)C(F)(F)F` (stereo not given), the Potency result is “inactive”.
As to `C[C@]12C=CC(=O)C=C1CC[C@@H]1[C@@H]2CC[C@@]2(C)[C@H]1CC[C@]2(C)O`, the Potency entry was “inactive”.
As to `Nc1ccc(N)cc1`, the Potency entry is “inactive”.
`CN1C(=O)CN=C(c2ccccc2)c2cc([N+](=O)[O-])ccc21`: the Potency entry is “inactive”.
On to `CC(Cc1ccccc1)NCc1ccccc1Cl` (stereo not given), for which the Potency result is “inactive”.
Turning to `C[C@H]1C(=O)O[C@@H]2CCN3CC=C(COC(=O)[C@](C)(O)[C@]1(C)O)[C@H]23`, the Potency entry is “inactive”.
